The results in this text go back to the supplement of paper PMC10037445.

Over roughly 2,900 compounds, “NF-kB SEAP reporter activity, fold change vs agonist alone” has its median near 0.99; the highest 2% begin near 2.6. Shown is part of a subset that was picked to be rich in the highest values.

For assay [1], the system named is RAW-Dual. Description: NF-kB SEAP reporter activity, fold change vs agonist alone; higher = enhanced NF-kB activity. The essentials:
(§1)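 RAW-Dual macrophages were seeded in DMEM at 50,000 cells/well in 384-well plates, given 50 nL of library stock by pin tool, and given a PRR agonist 1 h later. Plates were held at 37 °C, 5% CO2 for 20 hours, after which supernatant was read for IRF by QuantiLuc luminescence and for NF-κB by QuantiBlue absorbance at 620 nm. Reporter activity is expressed as fold change over wells that received agonist alone. A well was called cytotoxic when IncuCyte confluency fell below 70% of agonist controls in both mask sets.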

The test system of assay [2] is RAW-Dual. The assay is described as follows: NF-kB SEAP reporter activity, fold change vs agonist alone; cytotoxicity flag (confluency mask): cytotoxic (confluency <70% of control); higher = enhanced NF-kB activity. The essentials: as §1
The test system of assay [3] is RAW-Dual. The assay is described as follows: NF-kB SEAP reporter activity, fold change vs agonist alone; cytotoxicity flag (confluency mask): not cytotoxic; higher = enhanced NF-kB activity. Summed up: as §1
Setting [4] is: library stock concentration (final ~1000-fold dilution): 10 mM, cytotoxicity flag (confluency mask): cytotoxic (confluency <70% of control), agonist: Imiquimod (TLR7) […].
Setting [5] is: library stock concentration (final ~1000-fold dilution): 10 mM, cytotoxicity flag (confluency mask): cytotoxic (confluency <70% of control), agonist: MPLA (TLR4) […].
Where [6] appears, read: agonist: ODN 1826 (TLR9) 0.5 ug/mL.
The mark [7] stands for this setting: agonist: Pam2CSK4 (TLR2/6) 0.1 ug/mL.
The mark [8] stands for this setting: agonist: Pam3CSK4 (TLR2/1) 0.1 ug/mL.
Where [9] appears, read: library stock concentration (final ~1000-fold dilution): 10 mM, cytotoxicity flag (confluency mask): not cytotoxic, agonist: Imiquimod (TLR7) […].
The mark [10] stands for this setting: library stock concentration (final ~1000-fold dilution): 10 mM, cytotoxicity flag (confluency mask): not cytotoxic, agonist: MPLA (TLR4) […].
Setting [11] is: library stock concentration (final ~1000-fold dilution): 2 mM, cytotoxicity flag (confluency mask): not cytotoxic, agonist: Imiquimod (TLR7) […].
[12] abbreviates: library stock concentration (final ~1000-fold dilution): 2 mM, cytotoxicity flag (confluency mask): not cytotoxic, agonist: MPLA (TLR4) […].

For the compound `CC/C(=C(\c1ccc(O)cc1)c1ccc(OCCNC)cc1)c1ccccc1.Cl`, the “NF-kB SEAP reporter activity” value was determined as 0.387 with RAW-Dual [1] (setting [4]) and 0.632 with RAW-Dual [1] (setting [5]).

As for `CC/C(=C(\c1ccc(O)cc1)c1ccc(OCCNC)cc1)c1ccccc1.Cl` (library stock concentration (final ~1000-fold dilution): 10 mM), the “NF-kB SEAP reporter activity” value was 0.354 in the assay on RAW-Dual [2] (agonist: LPS (TLR4) 0.1 ug/mL), 0.211 with RAW-Dual [2] (setting [6]), 0.157 in the assay with RAW-Dual [2] (setting [7]) and 0.135 in the assay with RAW-Dual [2] (setting [8]).

In the case of `O=C(c1ccc(Oc2ccccc2)cc1Cl)c1c[nH]c2ncnc(NC3CCC(CO)OC3)c12` (stereo unspecified) (library stock concentration (final ~1000-fold dilution): 10 mM), the “NF-kB SEAP reporter activity” value with RAW-Dual [2] (agonist: LPS (TLR4) 0.1 ug/mL) was found to be 0.431; with RAW-Dual [2] (setting [6]) it was 0.161; with RAW-Dual [2] (setting [7]), 0.293; in the assay on RAW-Dual [2] (setting [8]), 0.129.

As to `O=C(c1ccc(Oc2ccccc2)cc1Cl)c1c[nH]c2ncnc(NC3CCC(CO)OC3)c12` (stereo unspecified), the “NF-kB SEAP reporter activity” value came to 0.133 in the assay on RAW-Dual [1] (setting [4]) and 0.252 in the assay with RAW-Dual [1] (setting [5]).

Take `Cc1cc(N2CC(C)NC(C)C2)ncc1-c1ccc(-c2nc3c(ccn3C)c(=O)[nH]2)cc1` (stereo unspecified): the “NF-kB SEAP reporter activity” value in the assay on RAW-Dual [1] (setting [9]) was 1.14; with RAW-Dual [1] (setting [10]), 2.01.

For the compound `Cc1cc(N2CC(C)NC(C)C2)ncc1-c1ccc(-c2nc3c(ccn3C)c(=O)[nH]2)cc1` (stereo unspecified) (library stock concentration (final ~1000-fold dilution): 10 mM), the “NF-kB SEAP reporter activity” value with RAW-Dual [3] (agonist: LPS (TLR4) 0.1 ug/mL) was found to be 2.18; with RAW-Dual [3] (setting [6]) it was 0.278; in the assay with RAW-Dual [3] (setting [7]), 1.38; in the assay on RAW-Dual [3] (setting [8]) it was 1.63.

As for `Nc1ccc(-c2ccc3ncc4ccc(=O)n(-c5cccc(C(F)(F)F)c5)c4c3c2)cn1` (library stock concentration (final ~1000-fold dilution): 10 mM), the “NF-kB SEAP reporter activity” value is 5.68 with RAW-Dual [2] (agonist: LPS (TLR4) 0.1 ug/mL), 2.16 in the assay on RAW-Dual [2] (setting [6]), 1.77 with RAW-Dual [2] (setting [7]) and 3.14 in the assay on RAW-Dual [2] (setting [8]).

On to `CCC(=O)N1CCN(c2ccc(-n3c(=O)ccc4cnc5ccc(-c6cnc7ccccc7c6)cc5c43)cc2C(F)(F)F)CC1` (library stock concentration (final ~1000-fold dilution): 2 mM), for which the “NF-kB SEAP reporter activity” value with RAW-Dual [3] (agonist: LPS (TLR4) 0.1 ug/mL) stood at 1.55; with RAW-Dual [3] (setting [6]), 1.02; in the assay on RAW-Dual [3] (setting [7]) it was 0.421; with RAW-Dual [3] (setting [8]), 0.629.

In the case of `CCC(=O)N1CCN(c2ccc(-n3c(=O)ccc4cnc5ccc(-c6cnc7ccccc7c6)cc5c43)cc2C(F)(F)F)CC1`, the “NF-kB SEAP reporter activity” value turned out to be 0.44 in the assay with RAW-Dual [1] (setting [11]) and 1.51 in the assay on RAW-Dual [1] (setting [12]).

As for `COc1ccc(-c2ccc3ncc4c(c3c2)n(-c2ccc(N3CCNCC3)c(C(F)(F)F)c2)c(=O)n4C)cn1.O=C(O)/C=C\C(=O)O` (library stock concentration (final ~1000-fold dilution): 10 mM), the “NF-kB SEAP reporter activity” value stood at 0.236 in the assay on RAW-Dual [2] (agonist: LPS (TLR4) 0.1 ug/mL), 0.205 in the assay on RAW-Dual [2] (setting [6]), 0.085 in the assay with RAW-Dual [2] (setting [7]) and 0.217 in the assay on RAW-Dual [2] (setting [8]).

For the compound `COc1ccc(-c2ccc3ncc4c(c3c2)n(-c2ccc(N3CCNCC3)c(C(F)(F)F)c2)c(=O)n4C)cn1.O=C(O)/C=C\C(=O)O`, the “NF-kB SEAP reporter activity” value with RAW-Dual [1] (setting [4]) amounted to 0.273; in the assay on RAW-Dual [1] (setting [5]), 0.298.

As to `Nc1ccc(-c2ccc3ncc4ccc(=O)n(-c5cccc(C(F)(F)F)c5)c4c3c2)cn1`, the “NF-kB SEAP reporter activity” value in the assay on RAW-Dual [1] (setting [4]) turned out to be 2.12; in the assay with RAW-Dual [1] (setting [5]) it was 2.7.

Regarding `CCNC1(C(N)=O)CCN(c2ncnc3c2nc(-c2ccccc2Cl)n3-c2ccc(Cl)cc2)CC1.Cl`, the “NF-kB SEAP reporter activity” value with RAW-Dual [1] (setting [11]) is 0.57; in the assay with RAW-Dual [1] (setting [12]), 0.847.

Regarding `CCNC1(C(N)=O)CCN(c2ncnc3c2nc(-c2ccccc2Cl)n3-c2ccc(Cl)cc2)CC1.Cl` (library stock concentration (final ~1000-fold dilution): 2 mM), the “NF-kB SEAP reporter activity” value with RAW-Dual [3] (agonist: LPS (TLR4) 0.1 ug/mL) was found to be 0.587; in the assay with RAW-Dual [3] (setting [6]), 0.493; in the assay with RAW-Dual [3] (setting [7]), 0.537; with RAW-Dual [3] (setting [8]) it was 0.482.

For the compound `COc1ccc(-c2ccc3c(N4CCOCC4C)nc(N4CCOCC4C)nc3n2)cc1CO` (stereo unspecified) (library stock concentration (final ~1000-fold dilution): 10 mM), the “NF-kB SEAP reporter activity” value stood at 1.62 with RAW-Dual [3] (agonist: LPS (TLR4) 0.1 ug/mL), 1.12 in the assay on RAW-Dual [3] (setting [6]), 0.372 in the assay on RAW-Dual [3] (setting [7]) and 0.555 in the assay with RAW-Dual [3] (setting [8]).

Take `COc1ccc(-c2ccc3c(N4CCOCC4C)nc(N4CCOCC4C)nc3n2)cc1CO` (stereo unspecified): the “NF-kB SEAP reporter activity” value in the assay on RAW-Dual [1] (setting [9]) is 1.11; in the assay on RAW-Dual [1] (setting [10]), 1.53.

For the compound `Cc1cc(O)c(-c2ccc(C(C)CN(C)C)cc2)c2c1[nH]c(=O)c1sccc12.Cl.Cl` (stereo unspecified) (library stock concentration (final ~1000-fold dilution): 10 mM), the “NF-kB SEAP reporter activity” value was found to be 0.764 in the assay with RAW-Dual [2] (agonist: LPS (TLR4) 0.1 ug/mL), 0.357 in the assay on RAW-Dual [2] (setting [6]), 0.311 in the assay on RAW-Dual [2] (setting [7]) and 0.482 in the assay with RAW-Dual [2] (setting [8]).

Regarding `Cc1cc(O)c(-c2ccc(C(C)CN(C)C)cc2)c2c1[nH]c(=O)c1sccc12.Cl.Cl` (stereo unspecified), the “NF-kB SEAP reporter activity” value in the assay on RAW-Dual [1] (setting [4]) was 1.2; in the assay with RAW-Dual [1] (setting [5]), 1.37.

On to `CC(N)C12CC3CC(CC(C3)C1)C2.Cl` (stereo unspecified) (library stock concentration (final ~1000-fold dilution): 10 mM), for which the “NF-kB SEAP reporter activity” value in the assay with RAW-Dual [3] (agonist: LPS (TLR4) 0.1 ug/mL) came out at 1.15; with RAW-Dual [3] (setting [6]), 0.619; in the assay on RAW-Dual [3] (setting [7]) it was 1.24; in the assay with RAW-Dual [3] (setting [8]) it was 0.847.

For the compound `CC(N)C12CC3CC(CC(C3)C1)C2.Cl` (stereo unspecified), the “NF-kB SEAP reporter activity” value in the assay with RAW-Dual [1] (setting [10]) is 1.06.

Consider `O=C(Cn1nnc(-c2ccncc2)c1-c1ccccc1)Nc1ccc(-c2ccccc2)cn1` (library stock concentration (final ~1000-fold dilution): 10 mM), for which the “NF-kB SEAP reporter activity” value was determined as 1.06 in the assay with RAW-Dual [3] (agonist: LPS (TLR4) 0.1 ug/mL), 0.623 in the assay with RAW-Dual [3] (setting [6]), 0.34 in the assay on RAW-Dual [3] (setting [7]) and 0.345 in the assay on RAW-Dual [3] (setting [8]).

Turning to `O=C(Cn1nnc(-c2ccncc2)c1-c1ccccc1)Nc1ccc(-c2ccccc2)cn1`, the figures for the “NF-kB SEAP reporter activity” value with RAW-Dual [1] (setting [9]) and with RAW-Dual [1] (setting [10]) were 0.711 and 0.961, respectively.

Regarding `COc1cc2c(cc1-c1c(C)noc1C)ncc1[nH]c(=O)n(C(C)c3ccccn3)c12` (stereo unspecified) (library stock concentration (final ~1000-fold dilution): 10 mM), the “NF-kB SEAP reporter activity” value in the assay with RAW-Dual [2] (agonist: LPS (TLR4) 0.1 ug/mL) is 4.87; with RAW-Dual [2] (setting [6]) it was 2.55; in the assay with RAW-Dual [2] (setting [7]), 0.529; in the assay with RAW-Dual [2] (setting [8]), 1.93.

`COc1cc2c(cc1-c1c(C)noc1C)ncc1[nH]c(=O)n(C(C)c3ccccn3)c12` (stereo unspecified): the “NF-kB SEAP reporter activity” value in the assay with RAW-Dual [1] (setting [4]) was determined as 2.61; with RAW-Dual [1] (setting [5]), 2.46.
